According to PubChem BioAssay AID1159580 (chemical genetic matrix, 2015):
Where “and” joins values, the source holds several entries; their conditions need not be identical. Equal values may be shown once. The campaign covered roughly 5,500 compounds. About 2,000 (36%) were called active. About 18% were inconclusive and are not listed. Cut-off read from the data, not from the text of the source: active = normalized growth mostly below about 0.91 (no sharp cut-off); inconclusive = no clear call, values can overlap the other calls; inactive = mostly above about 0.92. The list shows a part of the results.

Assay: chemical genetic growth profiling, strain panel (AID 1159580);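 note: tested at 20 µM; growth read once vehicle control cultures reached saturation at 30 °C; 1 = growth at the plate median or of vehicle wells; lower values mean less growth of the strain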
Settings: S. cerevisiae deletion strains, growth OD

Measured: normalized growth

Cn1c(=O)c2[nH]c(C3CCCC3)nc2n(C)c1=O
inactive: locus YAL013W, strain DEP1, hits give low values 1.01 | locus YAL021C, strain ccr4, hits give low values 0.989 | locus YAL026C, strain drs2, hits give low values 0.997 | locus YAL030W, strain snc1, hits give low values 0.99 | locus YAL040C, strain CLN3, hits give low values 0.977 | locus YBL061C, strain skt5, hits give low values 0.996 | locus YBR009C, strain hhf1, hits give low values 0.99 | locus YBR021W, strain FUR4, hits give low values 1.02 | locus YBR023C, strain chs3, hits give low values 0.996 | locus YBR171W, strain sec66, hits give low values 1.01 | locus YBR229C, strain ROT2, hits give low values 1.01 | locus YBR231C, strain swc5, hits give low values 0.997 | locus YBR279W, strain paf1, hits give low values 0.992 | locus YCL011C, strain gbp2, hits give low values 0.999 | locus YCL016C, strain dcc1, hits give low values 0.992 | locus YCL029C, strain bik1, hits give low values 0.994 | locus YCL061C, strain MRC1 (second series), hits give low values 0.985 | locus YCL061C, strain MRC1, hits give low values 0.993 | locus YCL069W, strain vba3, hits give low values 0.992 | locus YCR088W, strain abp1, hits give low values 1 | locus YDL005C, strain med2, hits give low values 0.982 | locus YDL035C, strain GPR1, hits give low values 1.01 | locus YDL040C, strain nat1, hits give low values 0.998 | locus YDL074C, strain BRE1, hits give low values 1.03 | locus YDL101C, strain DUN1, hits give low values 1.02 | locus YDL134C, strain PPH21, hits give low values 1.01 | locus YDL185W, strain tfp1, hits give low values 1.01 | locus YDL192W, strain arf1, hits give low values 1 | locus YDR001C, strain nth1, hits give low values 1 | locus YDR069C, strain doa4, hits give low values 0.979 | locus YDR101C, strain arx1, hits give low values 0.985 | locus YDR137W, strain rgp1, hits give low values 1 | locus YDR150W, strain NUM1, hits give low values 1.02 and 0.999 | locus YDR159W, strain sac3, hits give low values 0.989 | locus YDR162C, strain NBP2, hits give low values 1.02 | locus YDR195W, strain ref2 0.944 | locus YDR297W, strain sur2, hits give low values 0.991 | locus YDR318W, strain mcm21, hits give low values 0.986 | locus YDR334W, strain swr1, hits give low values 0.997 | locus YDR335W, strain msn5, hits give low values 0.995 | locus YDR363W, strain ESC2, hits give low values 1.03 | locus YDR388W, hits give low values 0.995 | locus YDR392W, strain spt3, hits give low values 0.85 | locus YDR502C, strain sam2, hits give low values 1.01 | locus YEL003W, strain gim4, hits give low values 1 | locus YEL037C, strain rad23, hits give low values 1 | locus YEL061C, strain CIN8 (second series), hits give low values 1.01 | locus YEL061C, strain CIN8, hits give low values 1.01 | locus YER002W, strain NOP16, hits give low values 0.944 | locus YER015W, strain faa2, hits give low values 0.994 | locus YER016W, strain bim1, hits give low values 0.99 | locus YER110C, hits give low values 0.991 | locus YER111C, strain swi4, hits give low values 0.998 | locus YER155C, strain BEM2 (second series), hits give low values 0.961 | locus YER155C, strain BEM2, hits give low values 1.01 | locus YER167W, strain BCK2, hits give low values 1.01 | locus YFR010W, strain ubp6, hits give low values 1 | locus YGL078C, strain dbp3, hits give low values 1 | locus YGL086W, strain mad1, hits give low values 0.997 | locus YGL167C, strain pmr1, hits give low values 0.984 | locus YGL173C, strain kem1, hits give low values 0.997 | locus YGL227W, strain vid30, hits give low values 0.991 | locus YGL240W, strain doc1, hits give low values 0.981 | locus YGL248W, strain PDE1, hits give low values 1.02 | locus YGL253W, strain hxk2, hits give low values 1.01 | locus YGR078C, strain PAC10, hits give low values 1.01 | locus YGR135W, strain pre9, hits give low values 0.982 | locus YGR229C, strain SMI1, hits give low values 1.02 and 1.04 | locus YGR252W, strain gcn5, hits give low values 0.904 | locus YHR013C, strain ard1, hits give low values 0.953 | locus YHR027C, strain rpn1, hits give low values 0.991 | locus YHR030C, strain SLT2, hits give low values 1.01 and 0.978 | locus YHR079C, strain IRE1 (second series), hits give low values 0.994 | locus YHR079C, strain IRE1, hits give low values 0.991 | locus YHR094C, strain hxt1, hits give low values 1 | locus YHR129C, strain ARP1, hits give low values 1.01 | locus YHR142W, strain chs7, hits give low values 1 | locus YHR200W, strain rpn10, hits give low values 1.01 | locus YIL066C, strain RNR3, hits give low values 1 | locus YIL073C, strain SPO22, hits give low values 1 | locus YIL125W, strain kgd1, hits give low values 0.995 | locus YIR030C, strain dcg1, hits give low values 1 | locus YJL092W, strain hpr5, hits give low values 1.01 | locus YJL095W, strain BCK1 (second series), hits give low values 0.992 | locus YJL095W, strain BCK1, hits give low values 1 and 0.974 | locus YJL115W, strain asf1, hits give low values 0.987 | locus YJL129C, strain trk1, hits give low values 0.974 | locus YJL134W, strain LCB3, hits give low values 1.01 | locus YJL154C, strain vps35, hits give low values 0.995 | locus YJL164C, strain tpk1, hits give low values 0.987 | locus YJL166W, strain qcr8, hits give low values 0.984 | locus YJL168C, strain set2, hits give low values 1 | locus YJL187C, strain SWE1 (second series), hits give low values 1.01 | locus YJL187C, strain SWE1, hits give low values 0.99 | locus YJR043C, strain POL32, hits give low values 0.992 | locus YJR066W, strain TOR1, hits give low values 0.96
